For 4 molecules, composite z-score and z-score results are on record in PubChem BioAssay.

The subject of test [1] is Wnt5a (protein binding on small-molecule microarray). Kind of test: Wnt5a binders on small-molecule microarray, primary screen, biophysical, 635/667 nm fluorescence (AID 1142).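 Also: fluorescence read at 667 nm with signal to noise per printed feature.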 As to conditions: 635 nm fluorescence, higher = more signal.
Test [2] is described as follows: cell viability in Huh7 cells, primary screen, cytotoxicity control for HCV replication inhibitor project, CellTiter-Glo luminescence, basal, 48 h (AID 1143).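 Also: Huh7 hepatoma cells carrying a hepatitis C replication reporter with no stimulus; test concentration not given here.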 As to conditions: Huh7 HCV replicon, higher = more signal, called active from +8 up or from −8 down.
Test [3] in a line: P. aeruginosa biofilm formation inhibitors, primary screen, PAO1 strain, BacTiter-Glo luminescence, LB-PBS (AID 1144). The note with it: 12 h, higher = more signal.
Test [4] in a line: CREB reporter modulators without forskolin, primary screen, cell-based, PC12, CRE-LacZ reporter, unstimulated (AID 1145). As to conditions: no forskolin, luminescence, 4.5 h, higher = more signal, called active from +8 up or from −8 down.
Test [5] can be described thus: CREB reporter modulators under forskolin, primary screen, cell-based, PC12, CRE-LacZ reporter, forskolin-stimulated (AID 1146).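 Also: PC12 cells with 6xCRE LacZ reporter stimulated by forskolin 10 µM; beta-galactosidase reporter signal reflecting CREB driven transcription.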 As to conditions: luminescence, 4.5 h, higher = more signal, called active from +8 up or from −8 down.
Test [6] has as its target Streptavidin (Streptomyces avidinii) (UniProt P22629). Description: streptavidin binders on small-molecule microarray, primary screen, artefact control for SMM compound annotation, biophysical, 635/667 nm fluorescence (AID 1147).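 Also: signal reflects streptavidin binding to arrayed compounds as a control protein.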 The note with it: streptavidin binding, higher = more signal.
A short description of test [7]: small-molecule binders of probe aInhba, primary screen, biochemical, small-molecule microarray, 635/667 nm fluorescence (AID 1148).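 Also: score merges 667nm spot fluorescence with signal-to-noise for antibody binding to printed compounds.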 As to conditions: higher = more signal.
The target in test [8] is Torsin-1A (Homo sapiens) (UniProt O14656). Description: torsin A binders from cell lysate, primary screen, small-molecule microarray, wild-type, 635/667 nm (AID 1149). As to conditions: COS7 hTOR1A-WT lysate, 635 nm fluorescence, higher = more signal.
Test [9] has the same target. Description: small-molecule binders of mutant TOR1A in lysate, primary screen, cell lysate, small-molecule microarray, COS7 lysate, 635/667 nm fluorescence (AID 1150).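 Also: score pools 667 nm emission and signal to noise measuring lysate protein binding.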 The note with it: COS7 hTOR1A mutant lysate, 635 nm fluorescence, higher = more signal.
The subject of test [10] is Sonic hedgehog protein (Shh). Kind of test: small-molecule binders of Shh protein, primary screen, biochemical, small-molecule microarray, 635/667 nm fluorescence (AID 1151).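 Also: Shh protein binding to compounds spotted on small-molecule microarray slides; score combines spot fluorescence intensity with signal-to-noise across triplicate slides.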 As to conditions: small-molecule microarray binding, 635 nm fluorescence; higher = more signal.
Test [11] in a line: E. coli DRC41 culture turbidity changes, primary screen, E. coli filamentation inducer project, strain DRC41, OD650, 48 h (AID 1152).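 Also: E. coli MC1000 strain DRC41 lacking acrAB efflux pump and sulA.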 The note with it: E. coli DRC41 (acrAB sulA), higher = more signal, called active from +8 up or from −8 down.
The nature of test [12]: small-molecule binders of probe aLefty1, primary screen, biochemical, small-molecule microarray, 635/667 nm fluorescence (AID 1153).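 Also: score merges spot fluorescence with signal-to-noise ratio from the scanned slide images.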 The note with it: higher = more signal.
Test [13] can be described thus: PSAC antagonists in infected red cells, primary screen, cell-based, P. falciparum Indochina, OD700, 1 h (AID 1154). The note with it: P. falciparum Indochina infected RBC osmotic lysis, higher = more signal, called active from +8 up or from −8 down.
Test [14] is described as follows: PSAC antagonists in infected red cells, primary screen, cell-based, P. falciparum Indochina, OD700, 2 h (AID 1155).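 Also: lysis reports solute entry through the parasite surface anion channel PSAC; channel blockers reduce lysis of infected cells.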 The note with it: P. falciparum Indochina infected erythrocytes, osmotic lysis OD700; higher = more signal, called active from +8 up or from −8 down.
The nature of test [15]: osmotic lysis modulators in infected erythrocytes, primary screen, PSAC antagonist project, cell-based, P. falciparum Indochina, OD700, 3 h (AID 1156). As to conditions: higher = more signal, called active from +8 up or from −8 down.
The nature of test [16]: PSAC antagonists in infected red cells, primary screen, cell-based, P. falciparum Indochina, OD700, 18 h (AID 1157). As to conditions: P. falciparum Indochina infected erythrocytes, osmotic lysis OD700, 18 h; higher = more signal, called active from +8 up or from −8 down.
Test [17] in a line: modulators of S6 phosphorylation in cells, primary screen, cell-based, A549, cytoblot, luminescence, serum-stimulated (AID 1158).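 Also: serum-stimulated A549 lung adenocarcinoma cells; signal is phosphorylated S6 detected by cytoblot immunostaining with HRP secondary.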 The note with it: A549 phospho-S6 cytoblot, 5 h, higher = more signal.
For test [18], the target named is NADPH oxidase 2 (Homo sapiens) (UniProt P04839). Kind of test: NOX2-dependent H2O2 signal modulators, primary screen, NOX inhibitor project, cell-based, HEK293-NOX2, PMA-stimulated, Amplex Red fluorescence (AID 1159). Also: test concentration not given here. The note with it: 45 min, higher = more signal, called active from +8 up or from −8 down.
For test [19], the target named is NADPH oxidase 4 (Homo sapiens) (UniProt Q9NPH5). Description: NOX4-dependent H2O2 signal modulators, primary screen, NOX inhibitor project, cell-based, HEK293-NOX4, tetracycline-induced, Amplex Red fluorescence (AID 1160). As to conditions: 45 min, higher = more signal, called active from +8 up or from −8 down.
For test [20], the target named is NADPH oxidase 5 (Homo sapiens) (UniProt Q96PH1). Description: NOX5-dependent H2O2 signal modulators, primary screen, NOX inhibitor project, cell-based, HEK293-NOX5, Amplex Red fluorescence (AID 1161). As to conditions: HEK293-NOX5, ionomycin, 45 min, higher = more signal.

Structures are written as SMILES. Active and inactive are the calls of the source. Unless noted, no rule for the calls is given here.

NADPH oxidase 5 (Homo sapiens), sequence (Q96PH1 whole entry, looked up): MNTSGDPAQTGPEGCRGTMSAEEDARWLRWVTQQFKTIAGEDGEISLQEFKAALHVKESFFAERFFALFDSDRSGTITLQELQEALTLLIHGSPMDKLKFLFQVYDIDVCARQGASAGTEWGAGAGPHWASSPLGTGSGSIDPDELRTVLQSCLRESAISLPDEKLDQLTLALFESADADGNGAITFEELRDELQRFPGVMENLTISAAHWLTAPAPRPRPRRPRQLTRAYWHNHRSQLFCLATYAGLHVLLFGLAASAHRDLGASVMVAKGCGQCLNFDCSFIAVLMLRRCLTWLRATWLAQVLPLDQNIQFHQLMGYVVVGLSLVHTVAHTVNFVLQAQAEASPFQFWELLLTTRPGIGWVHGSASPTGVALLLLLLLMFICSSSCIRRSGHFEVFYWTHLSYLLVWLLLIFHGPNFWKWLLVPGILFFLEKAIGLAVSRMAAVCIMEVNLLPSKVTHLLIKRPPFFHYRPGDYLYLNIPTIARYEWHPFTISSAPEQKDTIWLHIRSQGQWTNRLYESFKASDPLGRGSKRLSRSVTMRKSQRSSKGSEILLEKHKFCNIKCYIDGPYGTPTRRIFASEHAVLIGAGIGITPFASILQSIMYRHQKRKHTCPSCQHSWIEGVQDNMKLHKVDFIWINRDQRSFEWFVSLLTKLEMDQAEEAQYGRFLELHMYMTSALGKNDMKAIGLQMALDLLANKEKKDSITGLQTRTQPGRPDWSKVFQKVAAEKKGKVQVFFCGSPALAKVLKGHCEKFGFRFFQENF
Streptavidin (Streptomyces avidinii), sequence (P22629 whole entry, looked up): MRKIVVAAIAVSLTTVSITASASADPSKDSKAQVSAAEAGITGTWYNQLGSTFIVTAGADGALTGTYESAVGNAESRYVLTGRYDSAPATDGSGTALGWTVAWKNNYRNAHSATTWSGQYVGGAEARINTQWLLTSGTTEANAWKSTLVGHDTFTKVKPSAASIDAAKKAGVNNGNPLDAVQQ
Torsin-1A (Homo sapiens), sequence (O14656 whole entry, looked up): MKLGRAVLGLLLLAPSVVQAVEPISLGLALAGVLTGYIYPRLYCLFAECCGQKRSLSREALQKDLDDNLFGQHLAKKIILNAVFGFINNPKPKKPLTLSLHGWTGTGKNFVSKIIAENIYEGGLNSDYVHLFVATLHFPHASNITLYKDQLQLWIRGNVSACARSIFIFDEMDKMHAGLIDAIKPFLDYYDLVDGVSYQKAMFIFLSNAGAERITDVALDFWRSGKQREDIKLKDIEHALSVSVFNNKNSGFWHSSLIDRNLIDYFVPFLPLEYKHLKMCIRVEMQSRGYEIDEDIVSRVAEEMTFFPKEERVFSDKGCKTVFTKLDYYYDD
NADPH oxidase 2 (Homo sapiens), sequence (P04839 whole entry, looked up): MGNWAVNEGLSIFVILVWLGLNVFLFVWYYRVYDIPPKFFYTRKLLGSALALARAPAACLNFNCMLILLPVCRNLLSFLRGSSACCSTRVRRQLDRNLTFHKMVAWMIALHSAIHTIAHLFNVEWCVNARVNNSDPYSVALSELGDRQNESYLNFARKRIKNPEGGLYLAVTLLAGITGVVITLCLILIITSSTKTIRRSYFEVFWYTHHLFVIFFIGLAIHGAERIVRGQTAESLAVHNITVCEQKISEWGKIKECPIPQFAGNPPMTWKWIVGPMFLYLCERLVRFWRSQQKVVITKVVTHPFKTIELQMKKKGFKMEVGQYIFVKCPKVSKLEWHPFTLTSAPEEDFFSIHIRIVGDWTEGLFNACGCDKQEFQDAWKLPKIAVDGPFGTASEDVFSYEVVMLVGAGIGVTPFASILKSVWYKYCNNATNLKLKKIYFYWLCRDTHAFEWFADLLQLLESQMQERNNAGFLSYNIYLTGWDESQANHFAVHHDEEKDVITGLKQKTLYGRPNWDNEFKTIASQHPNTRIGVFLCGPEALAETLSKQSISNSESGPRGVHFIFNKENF
NADPH oxidase 4 (Homo sapiens), sequence (Q9NPH5 whole entry, looked up): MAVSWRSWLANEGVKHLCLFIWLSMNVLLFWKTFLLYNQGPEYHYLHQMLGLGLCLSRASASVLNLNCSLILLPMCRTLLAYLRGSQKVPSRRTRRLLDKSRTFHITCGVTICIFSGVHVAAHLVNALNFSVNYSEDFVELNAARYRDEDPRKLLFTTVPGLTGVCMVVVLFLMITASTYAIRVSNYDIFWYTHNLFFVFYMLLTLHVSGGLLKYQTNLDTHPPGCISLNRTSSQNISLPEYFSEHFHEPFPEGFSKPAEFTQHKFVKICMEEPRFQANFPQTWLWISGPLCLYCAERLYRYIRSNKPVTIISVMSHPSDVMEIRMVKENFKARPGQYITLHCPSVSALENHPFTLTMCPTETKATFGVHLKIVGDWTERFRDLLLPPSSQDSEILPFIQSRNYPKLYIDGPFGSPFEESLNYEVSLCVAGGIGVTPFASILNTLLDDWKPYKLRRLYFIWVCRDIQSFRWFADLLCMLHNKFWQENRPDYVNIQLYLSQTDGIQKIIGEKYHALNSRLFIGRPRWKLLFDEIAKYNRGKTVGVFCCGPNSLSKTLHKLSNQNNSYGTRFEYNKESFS

`COC(=O)[C@H](C)NC(=O)[C@@H](C)CO`: the composite z-score in [1] was 0.174; in test [6], 0.733; in test [7], -0.0313; in [8], 0.927; in test [9], 0.461; in test [10] it was 0.575. Besides, the composite z-score in test [12] came out at 0.138. Further, the z-score is -0.76 (inactive) in test [2]; 0.06 (inactive) in test [3]; -0.432 (inactive) in [4]; 0.17 (inactive) in [5]; -0.534 (inactive) in test [11]; 0.295 (inactive) in [13]. For the same molecule, the z-score in test [14] was 0.451 (inactive); in test [15], 0.372 (inactive); in [16], 0.665 (inactive); in test [17], 0.656; in test [18] it was -0.371 (inactive); in test [19], -0.71 (inactive). Moreover, the z-score in [20] is 0.468.

Regarding `Cc1cc2c(c(=O)o1)[C@H](O)[C@H]1O[C@H]1C2=O`, the composite z-score in test [1] is -0.218; in [6], 0.0061; in test [7] it was -0.209; in test [8], 0.284; in [9] it was 0.46; in test [10], 1.5. In [12], the composite z-score is -0.237. Further, the z-score is -2.97 (inactive) in test [2]; 1.6 (inactive) in test [3]; -1.06 (inactive) in [4]; 2.18 (inactive) in test [5]; -0.743 (inactive) in test [11]; -0.228 (inactive) in [13]. The z-score in test [14] is 0.496 (inactive); in test [15] it was 0.716 (inactive); in test [16], 0.0033 (inactive); in [17], -0.573; in [18] it was 1.67 (inactive); in [19] it was -1.04 (inactive). Moreover, in test [20], the z-score was -1.39.

Take `[N-]=[N+]=NCc1ccccc1[C@@H]1OC(c2ccc(OCCCO)cc2)=N[C@]1(Cc1ccccc1)C(=O)N1CCOCC1`: the composite z-score in test [1] came out at 0.599; in [6], 1.66; in test [7], 0.618; in [8], 3.2; in test [9], 3.32; in test [10] it was 0.0283. In test [12], the composite z-score was determined as 0.904. The z-score in test [2] was -3.55 (inactive); in test [3] it was 0.369 (inactive); in [4], -0.0017 (inactive); in test [5], 0.531 (inactive); in test [11] it was 0.854 (inactive); in test [13], 16.7 (active). The z-score in [14] was 2.9 (inactive); in test [15], 2.49 (inactive); in test [16], 1.01 (inactive); in test [17] it was 0.131; in [18] it was -1.85 (inactive); in test [19], -0.253 (inactive). Moreover, the z-score in test [20] is -1.21.

Turning to `CO[C@@H]1COC(=O)CCC[C@@H](C)[C@H](OC)COC(=O)[C@H](Cc2ccccc2)NC(=O)CC=C[C@H]1C`, the composite z-score is -0.706 in [1]; -0.431 in test [6]; -0.159 in test [7]; 1.34 in test [8]; -0.0271 in test [9]; 1.99 in [10]. In addition, the composite z-score in test [12] was -0.235. Moreover, the z-score in [2] is -1.08 (inactive); in test [3], -0.894 (inactive); in test [4] it was 0.0897 (inactive); in test [5] it was 1.18 (inactive); in test [11], 0.585 (inactive); in test [13], 1.99 (inactive). For the same molecule, the z-score in test [14] was 1.07 (inactive); in test [15], 1.21 (inactive); in test [16], 0.368 (inactive); in test [17], 1.02; in test [18] it was 0.0908 (inactive); in [19] it was -0.255 (inactive). The z-score in test [20] was -0.444.
